In PubChem BioAssay:
Calls of active or inactive are those of the source.

How the values were obtained:
[1] = test system: Plasmodium falciparum Sir2 (PF13_0152, Sir2A); experiment: pfSir2 binders on small-molecule microarrays, primary screen, biochemical, small-molecule microarray, 635 nm fluorescence (AID 1098); conditions: small-molecule microarray binding, fluorescence 635 nm; higher = more signal;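 also: score merges spot fluorescence intensity with its signal-to-noise ratio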
[2] = small-molecule microarray binders of probe aDKK1, primary screen, biochemical, biotinylated probe, 635/667 nm fluorescence (AID 1099); conditions: higher = more signal;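 also: score merges 667nm spot fluorescence with signal to noise across triplicate slides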
[3] = small-molecule microarray binders of probe aCHRDL2, primary screen, biochemical, biotinylated probe, 635/667 nm fluorescence (AID 1100); conditions: higher = more signal
[4] = splicing luciferase reporter signal modulators, primary screen, spliceosome inhibition project, cell-based, HEK293, splice +/- reporter (AID 1101); conditions: luminescence, 24 h, higher = more signal, called active from +8 up or from −8 down;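 also: HEK293 cells carrying a splicing-competent luciferase reporter gene; test concentration not given here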
[5] = target: Fibroblast growth factor 10 (Homo sapiens) (UniProt O15520); experiment: FGF10 binders on small-molecule microarrays, primary screen, biochemical, small-molecule microarray, 635 nm fluorescence (AID 1102); conditions: FGF10 binding, fluorescence 635 nm, higher = more signal
[6] = test system: glycogen synthase kinase-3 (GSK3A per assay name; protocol says GSK3B); experiment: GSK3 binders on small-molecule microarrays, primary screen, biochemical, small-molecule microarray, 635 nm fluorescence, GSK3A (AID 1103); conditions: small-molecule microarray binding, fluorescence 635 nm; higher = more signal; also: the record names both GSK3A and GSK3B
[7] = target: Epidermal growth factor receptor (Homo sapiens) (UniProt P00533); experiment: EGFR binders on small-molecule microarrays, primary screen, biochemical, small-molecule microarray, 635 nm fluorescence (AID 1104); conditions: EGFR binding, higher = more signal;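 also: score merges 667 nm emission intensity with spot signal to noise over triplicate slides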
[8] = target: Follistatin-related protein 3 (Homo sapiens) (UniProt O95633); experiment: FSTL3 binders on small-molecule microarrays, primary screen, biochemical, small-molecule microarray, 635 nm fluorescence (AID 1105); conditions: FSTL3 binding, higher = more signal;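 also: score merges emission near 667 nm and signal to noise per printed spot across three slides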
[9] = target: Dickkopf-related protein 1 (Homo sapiens) (UniProt O94907); experiment: DKK1 binders on small-molecule microarrays, primary screen, biochemical, small-molecule microarray, 635 nm fluorescence scan (AID 1106); conditions: DKK1 binding, higher = more signal;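 also: score merges emission near 667 nm with signal to noise over three replicate slides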
[10] = test system: Inhibin beta A chain (activin A); experiment: INHBA (activin A) binders on microarrays, primary screen, biochemical, small-molecule microarray, 635 nm fluorescence scan (AID 1107); conditions: small-molecule microarray binding, higher = more signal;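 also: mouse activin A protein probed at 4.33 µg/mL on printed slides; score merges bound-protein fluorescence near 667 nm with spot signal-to-noise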
[11] = test system: Human papillomavirus type 1a protein E7 (residues 44-93); experiment: HPV1a E7 fragment binders on microarrays, primary screen, biochemical, small-molecule microarray, residues 44-93, 635 nm fluorescence (AID 1108); conditions: small-molecule microarray binding, fluorescence 635 nm; higher = more signal;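 also: E7 fragment applied at 1 µg/mL in TBST for 1 h at 4 C; score combines spot fluorescence with its signal to noise ratio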
[12] = modulators of HCV replicon luciferase signal, primary screen, HCV replication inhibitor project, Huh7 cells, luciferase reporter (AID 1109); conditions: 48 h, higher = more signal;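 also: huh7 hepatoma cells harbouring a luciferase neomycin HCV replicon reporter; luciferase luminescence as measure of HCV replicon replication; test concentration not given here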
[13] = target: Left-right determination factor 2 (Homo sapiens) (UniProt O00292); experiment: LEFTY2 binders on small-molecule microarrays, primary screen, biochemical, small-molecule microarray, 635 nm fluorescence scan (AID 1110); conditions: LEFTY2 binding, higher = more signal
[14] = target: Calmodulin-1 (Homo sapiens) (UniProt P0DP23); experiment: CALM1 binders on microarrays, EGTA buffer, profiling panel, biochemical, small-molecule microarray, Cy5-labelled CALM1 (AID 1111); conditions: Cy5-CALM1 binding fluorescence, higher = more signal;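 also: labelled calmodulin applied in Tris saline Tween buffer holding calcium plus EGTA and DTT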
[15] = target: Calmodulin-1 (Homo sapiens) (UniProt P0DP23); experiment: calcium-bound CALM1 binders on microarrays, profiling panel, artefact control for SMM control-protein annotation, biochemical, small-molecule microarray, Cy5-labelled CALM1, plus calcium (AID 1112); conditions: Cy5-CALM1 binding fluorescence, higher = more signal;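 also: score merges spot fluorescence with signal to noise from triplicate slides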
[16] = small-molecule microarray binders of probe aWnt5a, primary screen, biochemical, biotinylated probe, 635/667 nm fluorescence (AID 1113); conditions: higher = more signal;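 also: score merges 667 nm fluorescence intensity with signal-to-noise per printed feature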
[17] = small-molecule microarray binders of probe aShh, primary screen, biochemical, biotinylated probe, 635/667 nm fluorescence (AID 1114); conditions: higher = more signal;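 also: probe is biotin-labelled aShh protein from a stem cell growth factor screen; measures binding of labelled protein to compounds printed on the slide; score merges feature fluorescence at 667 nm with signal-to-noise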
[18] = small-molecule microarray binders of probe aNog, primary screen, biochemical, biotinylated probe, 635/667 nm fluorescence (AID 1115); conditions: higher = more signal;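 also: probe is biotinylated aNog protein used at 0.15 µg/mL for 1 h at 4 C; z-score combines 667 nm fluorescence of each spot with its signal to noise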
[19] = target: Torsin-1A-interacting protein 1 (Homo sapiens) (UniProt Q5JTV8); experiment: LAP1 binders from COS7 cell lysate, primary screen, small-molecule microarray, 635/667 nm fluorescence (AID 1116); conditions: COS7-hLAP1 lysate binding, 635 nm fluorescence, higher = more signal
[20] = target: Alpha-bungarotoxin (Bungarus multicinctus) (UniProt P60615); experiment: alpha-bungarotoxin binders on microarray, profiling panel, artefact control for SMM control protein annotation, biochemical, small-molecule microarray, Alexa647 label, 635/667 nm fluorescence (AID 1117); conditions: alpha-BTX-A647 binding fluorescence, higher = more signal
Alpha-bungarotoxin (Bungarus multicinctus), sequence (P60615 whole entry, looked up): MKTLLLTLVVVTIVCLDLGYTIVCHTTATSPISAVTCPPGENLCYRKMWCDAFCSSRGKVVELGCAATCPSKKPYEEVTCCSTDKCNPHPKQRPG

Left-right determination factor 2 (Homo sapiens), sequence (O00292 whole entry, looked up): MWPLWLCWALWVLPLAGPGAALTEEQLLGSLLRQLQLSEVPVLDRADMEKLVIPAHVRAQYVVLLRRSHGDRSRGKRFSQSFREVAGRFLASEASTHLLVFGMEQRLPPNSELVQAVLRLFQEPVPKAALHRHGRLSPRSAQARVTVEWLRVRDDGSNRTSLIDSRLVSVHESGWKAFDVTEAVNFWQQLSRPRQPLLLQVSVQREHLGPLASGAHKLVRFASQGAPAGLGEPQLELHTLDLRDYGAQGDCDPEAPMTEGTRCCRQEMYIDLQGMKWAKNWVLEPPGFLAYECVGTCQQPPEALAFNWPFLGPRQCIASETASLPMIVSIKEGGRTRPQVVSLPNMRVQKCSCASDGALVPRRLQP
Epidermal growth factor receptor (Homo sapiens), sequence (P00533 whole entry, looked up): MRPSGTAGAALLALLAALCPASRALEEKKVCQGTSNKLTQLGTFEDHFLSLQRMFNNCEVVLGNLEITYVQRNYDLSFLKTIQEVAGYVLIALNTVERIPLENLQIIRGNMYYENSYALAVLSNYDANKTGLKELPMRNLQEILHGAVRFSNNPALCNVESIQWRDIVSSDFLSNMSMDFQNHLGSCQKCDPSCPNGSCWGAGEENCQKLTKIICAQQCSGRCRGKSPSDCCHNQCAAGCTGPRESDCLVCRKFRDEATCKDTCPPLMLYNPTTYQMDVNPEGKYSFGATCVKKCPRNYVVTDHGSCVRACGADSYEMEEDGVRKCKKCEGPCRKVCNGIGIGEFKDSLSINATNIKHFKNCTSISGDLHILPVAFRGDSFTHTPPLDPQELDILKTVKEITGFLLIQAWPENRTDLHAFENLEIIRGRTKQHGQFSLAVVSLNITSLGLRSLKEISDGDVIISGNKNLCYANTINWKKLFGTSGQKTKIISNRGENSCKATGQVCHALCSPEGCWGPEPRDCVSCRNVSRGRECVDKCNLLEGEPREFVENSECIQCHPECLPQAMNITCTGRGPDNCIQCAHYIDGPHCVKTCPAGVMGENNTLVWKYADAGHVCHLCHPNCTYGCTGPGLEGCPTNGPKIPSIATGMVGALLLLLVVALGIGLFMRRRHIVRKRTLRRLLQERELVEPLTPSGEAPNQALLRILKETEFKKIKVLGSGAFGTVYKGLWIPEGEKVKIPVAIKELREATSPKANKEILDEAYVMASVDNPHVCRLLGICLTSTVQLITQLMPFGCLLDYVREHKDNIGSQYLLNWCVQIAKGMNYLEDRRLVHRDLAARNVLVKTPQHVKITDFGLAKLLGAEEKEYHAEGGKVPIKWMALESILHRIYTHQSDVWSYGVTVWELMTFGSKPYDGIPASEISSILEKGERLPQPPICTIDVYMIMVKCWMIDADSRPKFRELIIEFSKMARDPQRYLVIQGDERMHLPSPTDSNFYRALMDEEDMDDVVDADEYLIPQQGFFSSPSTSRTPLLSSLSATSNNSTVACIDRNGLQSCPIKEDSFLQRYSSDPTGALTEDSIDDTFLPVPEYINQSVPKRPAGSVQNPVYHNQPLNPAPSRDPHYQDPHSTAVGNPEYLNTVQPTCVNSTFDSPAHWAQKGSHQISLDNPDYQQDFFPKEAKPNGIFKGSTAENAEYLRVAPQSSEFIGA
Follistatin-related protein 3 (Homo sapiens), sequence (O95633 whole entry, looked up): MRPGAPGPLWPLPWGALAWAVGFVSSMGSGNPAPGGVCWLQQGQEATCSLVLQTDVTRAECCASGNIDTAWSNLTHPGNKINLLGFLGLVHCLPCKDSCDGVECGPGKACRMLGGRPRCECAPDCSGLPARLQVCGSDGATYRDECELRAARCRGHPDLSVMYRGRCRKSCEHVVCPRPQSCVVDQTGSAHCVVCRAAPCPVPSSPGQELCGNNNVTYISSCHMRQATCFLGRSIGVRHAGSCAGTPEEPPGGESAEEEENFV
Torsin-1A-interacting protein 1 (Homo sapiens), sequence (Q5JTV8 whole entry, looked up): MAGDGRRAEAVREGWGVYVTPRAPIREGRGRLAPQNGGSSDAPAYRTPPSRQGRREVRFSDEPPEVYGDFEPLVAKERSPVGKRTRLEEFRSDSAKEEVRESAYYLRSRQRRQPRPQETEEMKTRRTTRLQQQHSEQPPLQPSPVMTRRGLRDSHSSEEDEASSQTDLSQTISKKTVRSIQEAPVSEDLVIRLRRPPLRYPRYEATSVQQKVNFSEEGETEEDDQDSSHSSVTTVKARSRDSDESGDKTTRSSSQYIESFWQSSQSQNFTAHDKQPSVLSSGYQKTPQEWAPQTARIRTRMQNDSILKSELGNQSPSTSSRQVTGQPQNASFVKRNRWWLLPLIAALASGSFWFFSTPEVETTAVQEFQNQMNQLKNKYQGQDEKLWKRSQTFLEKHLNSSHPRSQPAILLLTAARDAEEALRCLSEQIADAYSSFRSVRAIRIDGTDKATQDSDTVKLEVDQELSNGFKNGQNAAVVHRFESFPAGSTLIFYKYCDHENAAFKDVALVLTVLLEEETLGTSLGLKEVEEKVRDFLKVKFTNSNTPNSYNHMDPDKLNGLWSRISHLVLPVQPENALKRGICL
Fibroblast growth factor 10 (Homo sapiens), sequence (O15520 whole entry, looked up): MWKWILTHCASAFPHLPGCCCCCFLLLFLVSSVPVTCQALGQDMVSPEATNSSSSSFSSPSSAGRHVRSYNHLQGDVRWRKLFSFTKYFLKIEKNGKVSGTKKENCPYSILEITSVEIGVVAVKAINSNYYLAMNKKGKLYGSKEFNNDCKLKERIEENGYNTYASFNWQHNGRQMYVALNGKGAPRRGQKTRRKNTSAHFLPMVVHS
Dickkopf-related protein 1 (Homo sapiens), sequence (O94907 whole entry, looked up): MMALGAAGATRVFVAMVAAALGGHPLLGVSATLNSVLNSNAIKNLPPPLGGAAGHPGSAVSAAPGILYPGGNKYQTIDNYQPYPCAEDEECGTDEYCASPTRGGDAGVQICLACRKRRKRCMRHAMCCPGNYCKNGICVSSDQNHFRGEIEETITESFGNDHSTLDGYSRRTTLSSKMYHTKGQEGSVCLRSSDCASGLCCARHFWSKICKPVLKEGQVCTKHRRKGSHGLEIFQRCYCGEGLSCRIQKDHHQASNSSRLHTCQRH

SMILES	composite z-score [1]	composite z-score [2]	composite z-score [3]	z-score [4]	composite z-score [5]	composite z-score [6]	composite z-score [7]	composite z-score [8]	composite z-score [9]	composite z-score [10]	composite z-score [11]	z-score [12]	composite z-score [13]	composite z-score [14]	composite z-score [15]	composite z-score [16]	composite z-score [17]	composite z-score [18]	composite z-score [19]	composite z-score [20]
CCOC(=O)C[C@H]1[C@H](OC(=O)c2ccc(-c3ccccc3)cc2)[C@@H](NC(=O)c2ccc3ccccc3c2)c2cc(OCCCO)ccc2N1C(=O)Cc1ccc(OC)cc1	-0.517	-0.0669	-0.269	-0.334 (inactive)	-0.383	0.247	-0.245	0.368	-0.416	0.487	0.758	-0.983	0.0216	0.868	0.171	-0.001	0.151	-0.0209	0.15	0.0773
CCOC(=O)C[C@H]1[C@H](OC(=O)Cc2ccc3c(c2)OCO3)[C@@H](NC(=O)C2CCCCC2)c2cc(OCCCO)ccc2N1C(=O)Cc1ccc(OC)cc1	0.17	-0.244	-0.214	-1.6 (inactive)	0.919	0.646	0.252	0.297	0.316	0.561	1.21	-1.39	0.341	0.0855	-0.629	-0.001	-0.0626	-0.543	-0.0511	0.199
Cc1cc(C)cc(N2C(=O)CS(=O)(=O)C2c2cccc([N+](=O)[O-])c2)c1 (stereo not given)	0.195	0.734	0.788	-0.352 (inactive)	0.612	0.124	0.518	0.366	0.122	0.826	-0.489	-0.0865	0.39	1.47	0.395	-0.15	0.108	0.549	1.23	1.25
COC(=O)C(CC#Cc1ccc2c(c1)[C@]1(C(=O)N2)[C@H](c2ccc(OCCO)cc2)N2[C@H](c3ccccc3)[C@H](c3ccccc3)OC(=O)[C@H]2[C@@H]1C(=O)NC[C@H](O)c1ccccc1)C(=O)OC	1.62	0.392	0.473	0.348 (inactive)	0.826	0.801	0.0713	0.617	0.271	0.39	1.17	-1.39	-0.0571	0.794	0.524	-0.0346	0.356	0.333	-0.585	2.1
CCC[C@@H]1C=C(C(=O)O)[C@H](c2ccc(C)cc2)N1S(=O)(=O)c1ccc(C)cc1	0.706	0.36	0.817	1.04 (inactive)	0.74	0.415	-0.278	0.192	-0.435	0.71	1.36	0.641	-0.442	0.665	0.0233	-0.0819	0.0815	0.582	0.959	1.45
CC(=O)Nc1cc(Br)ccc1C(=O)O	0.976	1.34	0.0861	-0.841 (inactive)	0.225	0.157	-0.433	0.0984	-0.44	-0.27	0.688	-0.0912	-0.229	0.908	0.762	-0.096	0.0556	-0.122	-0.134	0.424
NCCCCCNC(=O)[C@H]1C[C@H]2C(=O)NCC(=O)N2[C@H]1c1cccc(OCCO)c1	1.64	0.31	0.284	-0.284 (inactive)	1.25	1.29	0.388	0.764	0.912	-0.0463	1.34	-0.786	0.296	0.828	0.8	-0.157	0.158	-0.324	0.86	1.51
Cc1ccccc1C(O)C1C=CC2C(=O)N(C)C(=O)C2N1Nc1ccccc1 (stereo not given)	1.06	0.973	1.07	0.0737 (inactive)	0.2	0.63	-0.0369	0.304	0.0139	1.16	0.633	-0.712	0.103	2.3	1.06	0.111	-0.0289	1.07	1.91	1.08
